Results on 6 compounds are retold here after PubChem BioAssay (NCATS).

Assay [1] is described as follows: Cellular Toxicity (caspase-3) BJ (AID 658).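 Note: 0% = DMSO basal and 100% = 10 µM staurosporine.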 Particulars: BJ fibroblasts, luminescence; Potency: caspase-3 activation; series mostly up to 91.7 µM. In short, it runs like this: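 Luminescent aminoluciferin-substrate cleavage reports caspase 3/7 activity in normal human BJ fibroblasts after 16 hr compound exposure at 37 °C. Normalized to DMSO (basal) and 10 uM staurosporine (100%); AC50 from Hill fit of concentration-response.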

Assay [2] is described as follows: Cellular Toxicity (caspase-3) Mesangial (AID 660).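 Note: combined caspase 3 and 7 activity read by Caspase-Glo luminescence; cells exposed to compound for 16 h before the caspase read.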 The following applies: mesangial cells, normalized: DMSO 0%, 100 µM tamoxifen 100%; series mostly up to 91.7 µM. Summed up:
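Concentration-response qHTS: compound-induced rise in caspase 3/7 luminescence in human mesangial cells after 16 h, normalized to DMSO and 100 uM tamoxifen controls.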

Assay [3] deals with Estrogen receptor (Homo sapiens) (UniProt P03372). Nature of the assay: qHTS assay for small molecule antagonists of estrogen receptor alpha signaling (AID 588513; active = well fitted curve in the direction sought with a large enough effect in the signal ratio, with a control signal flat, not every such curve was filed as active; the % refers to the signal ratio; note: % is set by controls: 0 for no effect and ±100 for the full control effect). Particulars: ER-alpha-UAS-bla HEK293, beta-lactamase ratio, antagonist mode; series mostly up to 76.9 µM. In short, it runs like this:
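Beta-lactamase reporter, antagonist mode, HEK 293 GripTite cells; 0.5nM E2 stimulus, 18 h, 37 C; CCF4 dye 2 h RT; fluorescence. IC50 and efficacy from Hill fits, normalized to E2 and DMSO.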
For orientation: In qHTS, concentration-response curves come from the screen itself.

Assay [4] has as its target Vitamin D3 receptor (Homo sapiens) (UniProt P11473). As to the kind of experiment: qHTS assay for small molecule antagonists of vitamin D receptor signaling (AID 588541; calls by dose curve;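 note: receptor activated by calcitriol during compound treatment; % is set by controls: 0 for no effect and ±100 for the full control effect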). Particulars: HEK293T VDR-UAS-bla, beta-lactamase ratio, antagonist mode; series mostly up to 76.7 µM. Summed up: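 VDR-UAS-bla HEK293T cells (2000/well, 2% charcoal-stripped FBS) were treated with titrated compounds plus 1-alpha,25-dihydroxyvitamin D3 (50 nM or 3 nM final) for 16 h at 37 C. CCF4 beta-lactamase fluorescence was read; Hill fits gave IC50.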

Assay [5] shares this target. As to the kind of experiment: qHTS assay for small molecule agonists of vitamin D receptor signaling (AID 588543; calls by dose curve;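 note: 0% = DMSO basal and 100% = reference agonist control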). Particulars: HEK293T VDR-UAS-bla, beta-lactamase ratio, 16 h; series mostly up to 76.8 µM. In short, it runs like this:
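β-lactamase reporter, VDR-UAS-bla HEK293T, agonist mode. Cells plated 5 h at 37 °C, compound titration 16 h at 37 °C, CCF4 dye 2 h RT, ratio 460/530 nm. Hill fit → EC50, efficacy vs 50 nM 1α,25-(OH)2D3.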

Assay [6] can be described thus: qHTS assay for small molecule activators of the p53 signaling pathway (AID 651743; active = well fitted activation curve with a large enough effect in the signal ratio, not every such curve was filed as active; the % refers to the signal ratio; note: % of control where 0% means no effect). The following applies: HCT-116 p53RE-bla, beta-lactamase FRET ratio, 16 h; activation: stronger effect = higher value. In short, it runs like this:
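p53RE-bla HCT-116 cells with a stably integrated beta-lactamase reporter under p53 response elements were plated, rested 5 hours at 37 C/5% CO2, then exposed to compounds in DMSO for 16 hours at 37 C. LiveBLAzer B/G FRET substrate was read after 2 hours at room temperature.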

A short description of assay [7]: qHTS assay for small molecule activators of the nuclear factor-kappa B (NF-kB) signaling pathway (AID 651749; active = well fitted activation curve with a large enough effect in the signal ratio; the % refers to the signal ratio; note: % of control where 0% means no effect). Particulars: NF-kB-bla ME-180 cells, beta-lactamase FRET ratio, 16 h; stronger effect = higher value. In short, it runs like this:
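ME-180 cells stably carrying a beta-lactamase reporter under an NF-kB response element were exposed to compound or DMSO vehicle for 16 hr at 37C, 5% CO2. Pathway activation was read by FRET, since reporter expression disrupts FRET.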

In assay [8] the target is Nuclear receptor ROR-gamma (Homo sapiens) (UniProt P51449). As to the kind of experiment: qHTS assay for small molecule antagonists of the retinoid-related orphan receptor gamma (ROR-gamma) signaling pathway (AID 651802). Note: nearly all actives have a fitted effect of over 60% in size. Note: potency is the fitted concentration of half-maximal effect. Particulars: ROR-gamma antagonist cell reporter assay; series mostly up to 92.2 µM. Summed up: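 Antagonism is scored as a fall in luminescence from a RORE-luciferase reporter in CHO cells expressing ROR under a TET-inducible promoter, measured 16hr after doxycycline induction in the presence of compound.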
Sequence of Nuclear receptor ROR-gamma (Homo sapiens) (P51449 whole entry, looked up): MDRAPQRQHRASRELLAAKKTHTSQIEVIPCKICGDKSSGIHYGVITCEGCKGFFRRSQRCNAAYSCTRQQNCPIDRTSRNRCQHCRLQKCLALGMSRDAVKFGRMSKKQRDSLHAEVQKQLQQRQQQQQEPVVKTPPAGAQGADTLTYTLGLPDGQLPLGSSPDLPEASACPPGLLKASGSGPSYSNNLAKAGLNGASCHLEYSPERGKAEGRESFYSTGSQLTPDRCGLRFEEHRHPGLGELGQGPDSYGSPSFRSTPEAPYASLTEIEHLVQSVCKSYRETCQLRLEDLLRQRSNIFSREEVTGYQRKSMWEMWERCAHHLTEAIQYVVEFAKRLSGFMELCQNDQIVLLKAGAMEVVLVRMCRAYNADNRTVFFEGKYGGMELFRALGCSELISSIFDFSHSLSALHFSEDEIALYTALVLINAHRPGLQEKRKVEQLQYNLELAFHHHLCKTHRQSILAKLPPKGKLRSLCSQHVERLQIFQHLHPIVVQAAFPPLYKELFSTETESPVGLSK

Assay [9] in a line: Cell Viability - NIH 3T3 (AID 541).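 Note: cells exposed to compound for 40 hours; plate controls were DMSO alone for no effect and tamoxifen positive control for full effect; nearly all actives have a fitted effect of over 25% in size.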 Particulars: NIH 3T3 cell viability, qHTS; activity change, negative = cytotoxicity: at 92.2 µM (top of the series). In short, it runs like this: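 AC50 values reflect concentration-dependent loss of intracellular ATP in NIH 3T3 cells after 40 hr treatment in complete culture medium, quantified by luciferase-based luminescence.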
Assay [10] in a line: Cellular Toxicity (caspase-3) H-4-II-E (AID 663).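 Note: cells exposed to compound for 16 hr before readout.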 Particulars: H-4-II-E rat hepatoma; Potency: caspase-3 activation; series mostly up to 92.2 µM. Summed up: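 Luminescence from caspase-cleaved aminoluciferin substrate, read 20 min after reagent addition, reports caspase 3/7 activation in rat H-4-II-E cells after 16 hr compound exposure. Normalized to DMSO (basal) and 100 uM tamoxifen (100%); AC50 from Hill fits.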

In assay [11] the target is Cytochrome P450 3A4 (Homo sapiens) (UniProt P08684). Nature of the assay: qHTS Assay for Inhibitors and Substrates of Cytochrome P450 3A4 (AID 884). Note: % is set by controls: 0 for no effect and ±100 for the full control effect; nearly all actives have a fitted effect of over 50% in size. Particulars: recombinant CYP3A4, Luciferin-PPXE luminescence; series mostly up to 57.1 µM. In short, it runs like this: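 20 nM human CYP3A4 with 25 uM Luciferin-PPXE (at KM) in 200 mM KPO4, preincubated 10 min with compound; NADPH regeneration started a 60 min RT reaction. Luciferin detected by luminescence, normalized to 57 uM ketoconazole as full inhibition.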
Sequence of Cytochrome P450 3A4 (Homo sapiens) (P08684 whole entry, looked up): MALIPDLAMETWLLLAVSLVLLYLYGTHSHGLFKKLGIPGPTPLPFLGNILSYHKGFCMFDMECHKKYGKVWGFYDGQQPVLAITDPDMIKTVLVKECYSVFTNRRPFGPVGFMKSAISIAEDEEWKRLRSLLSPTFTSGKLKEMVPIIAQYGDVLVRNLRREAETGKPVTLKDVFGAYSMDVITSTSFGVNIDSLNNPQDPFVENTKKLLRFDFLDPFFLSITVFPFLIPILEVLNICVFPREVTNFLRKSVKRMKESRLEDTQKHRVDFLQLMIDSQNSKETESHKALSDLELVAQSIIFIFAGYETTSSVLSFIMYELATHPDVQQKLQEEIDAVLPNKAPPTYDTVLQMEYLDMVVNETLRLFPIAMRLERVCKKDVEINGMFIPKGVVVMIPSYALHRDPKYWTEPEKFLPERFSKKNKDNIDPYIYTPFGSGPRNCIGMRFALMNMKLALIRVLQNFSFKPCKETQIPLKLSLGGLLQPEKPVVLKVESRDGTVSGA

In assay [12] the target is Peroxisome proliferator-activated receptor delta (Homo sapiens) (UniProt Q03181). Nature of the assay: qHTS assay for small molecule antagonists of peroxisome proliferator-activated receptor delta signaling (AID 588535; active = well fitted inhibition curve with a large enough effect in the signal ratio, with a control signal flat, not every such curve was filed as active; the % refers to the signal ratio). Particulars: HEK293T PPARd-UAS-bla, beta-lactamase FRET ratio, 18 h; series mostly up to 76.7 µM. In short, it runs like this:
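GeneBLAzer PPAR-delta-UAS-bla HEK293T cells in medium with 2% charcoal/dextran FBS were preincubated 5 hrs at 37 C, then given compounds, incubated 18 hrs at 37 C, and read by CCF4 beta-lactamase fluorescence; IC50 from Hill fits.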

Assay [13] concerns the target Peroxisome proliferator-activated receptor gamma (Homo sapiens) (UniProt P37231). Nature of the assay: qHTS assay for small molecule agonists of peroxisome proliferator-activated receptor gamma signaling (AID 588536; active = well fitted curve in the direction sought with a large enough effect in the signal ratio, with a control signal flat, not every such curve was filed as active; the % refers to the signal ratio;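 note: 0% = DMSO basal wells and 100% = rosiglitazone at 2 µM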). The following applies: HEK293 PPARg-UAS-bla, beta-lactamase ratio, 16 h, percent of rosiglitazone response, DMSO as zero; series mostly up to 76.7 µM. In short, it runs like this: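 PPAR-gamma-UAS-bla HEK293 cells in medium with 1% charcoal/dextran-treated FBS were exposed to compounds for 16 h at 37 C. Beta-lactamase activity was read with CCF4 substrate (405 nm excitation, 460/530 nm emission).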

Assay [14] can be described thus: qHTS assay for small molecule agonists of the antioxidant response element (ARE) signaling pathway (AID 651741; active = well fitted activation curve with a large enough effect in the signal ratio; the % refers to the signal ratio; note: potency is the fitted concentration of half-maximal effect; for activation: % of control where 0% means no effect). Particulars: HepG2 ARE-bla reporter, beta-lactamase FRET ratio, 16 h; series mostly up to 96 µM. Summed up:
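ARE-bla HepG2 cells (beta-lactamase reporter under ARE control) were plated at 2,000 cells/well, preincubated 5 h at 37 C/5% CO2, then treated with DMSO-dissolved compounds for 16 h at 37 C; LiveBLAzer B/G FRET substrate added, fluorescence read after 2 h at room temperature.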

Assay [15] addresses Tumor necrosis factor (Homo sapiens) (UniProt P01375). Nature of the assay: qHTS assay to identify small molecules that stimulate Tumor Necrosis Factor-alpha (TNF-alpha) secretion (AID 651757; active = well fitted curve in the direction sought with a large enough effect in the signal ratio; the % refers to the signal ratio; note: 0% is about no effect). Particulars: Human cells, HTRF 665/615 ratio; series mostly up to 92.2 µM. Summed up:
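Secreted TNF-alpha from compound-treated THP-1 cells (17 hrs, 37 C) was quantified with a homogeneous time-resolved fluorescence antibody assay.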

Assay [16] is described as follows: qHTS assay for small molecule antagonists of the retinoid-related orphan receptor gamma (ROR-gamma) signaling pathway - cell viability counter screen (AID 720652; active = well fitted curve in the direction sought with a large enough effect in the repeat runs; an effect the other way counts as inactive or inconclusive;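 note: CHO reporter cells with doxycycline-induced ROR-gamma expression; compound exposure lasted 16 hr before ATP read; % is set by controls: 0 for no effect and ±100 for the full control effect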). Particulars: RORgamma reporter cell line viability counter screen; series mostly up to 92.2 µM. Summed up:
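Cytotoxicity is quantified via intracellular ATP (CellTiter-Glo luminescence) in doxycycline-induced CHO ROR response element-luciferase reporter cells treated with compound for 16 hr at 37 C, 5% CO2.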

The nature of assay [17]: qHTS assay for small molecule activators of the human pregnane X receptor (PXR) signaling pathway (AID 720659; call rule not given here; note: 0% is about no effect). The following applies: DPX-2 HepG2 CYP3A4-luciferase, 24 h; series mostly up to 92.3 µM.
Assay [18] is described as follows: Cell Viability - Jurkat (AID 426;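 active = dose-dependent loss of cell ATP signal giving a full or clear fitted curve, ranked by lower potency value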;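 note: potency is the fitted concentration of half-maximal effect; cells exposed to compound for 40 hours at 37 °C before ATP read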). The following applies: qHTS. In short, it runs like this:
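Seed 5000 Jurkat E6-1 cells/well; add compound; incubate 40 hr at 37 °C; add CellTiter-Glo; wait 20 min at room temperature; read luminescence. Fit concentration-response with Hill equation for AC50.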

Assay [19] deals with Estrogen receptor (Homo sapiens) (UniProt P03372). As to the kind of experiment: qHTS assay for small molecule agonists of estrogen receptor alpha signaling (AID 588514; calls by dose curve;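 note: 0% = vehicle only and 100% = reference agonist; nearly all actives have a fitted effect of over 70% in size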). The following applies: ER-alpha-UAS-bla HEK293, beta-lactamase ratio, 18 h; series mostly up to 76.8 µM. In short, it runs like this:
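Reporter-gene assay. […] controls beta-lactamase in HEK 293 GripTite cells; after 18 hrs with compound, CCF4 substrate is added for 2 hrs and fluorescence is read.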

The nature of assay [20]: Cellular Toxicity (caspase-3) SHSY5Y (AID 657). Particulars: SH-SY5Y caspase-3 activation; series mostly up to 91.7 µM. Summed up:
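Luminescent caspase-3/7 readout (aminoluciferin release) in SH-SY5Y cells after 16 h compound exposure in complete medium. Activity scaled between DMSO basal and 10 uM staurosporine as 100%; concentration-response fitted to Hill equation for AC50.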

Values joined by “and” are separate entries in the source; they are usually repeats but may differ in a detail not shown here. Identical values can stand only once. Unmarked numbers belong to inactive results. Results filed as inconclusive are left out. Active and inactive are the calls of the source. Unless noted, calls come from the whole dose curve; as a rule, active = well fitted curve in the direction sought with a large enough effect; inconclusive = small, poorly fitted or top-dose-only effect, or another doubt; inactive = no such curve, though single readings can be large; an effect the other way counts as inactive or inconclusive.

Sequence of Peroxisome proliferator-activated receptor gamma (Homo sapiens) (P37231 whole entry, looked up): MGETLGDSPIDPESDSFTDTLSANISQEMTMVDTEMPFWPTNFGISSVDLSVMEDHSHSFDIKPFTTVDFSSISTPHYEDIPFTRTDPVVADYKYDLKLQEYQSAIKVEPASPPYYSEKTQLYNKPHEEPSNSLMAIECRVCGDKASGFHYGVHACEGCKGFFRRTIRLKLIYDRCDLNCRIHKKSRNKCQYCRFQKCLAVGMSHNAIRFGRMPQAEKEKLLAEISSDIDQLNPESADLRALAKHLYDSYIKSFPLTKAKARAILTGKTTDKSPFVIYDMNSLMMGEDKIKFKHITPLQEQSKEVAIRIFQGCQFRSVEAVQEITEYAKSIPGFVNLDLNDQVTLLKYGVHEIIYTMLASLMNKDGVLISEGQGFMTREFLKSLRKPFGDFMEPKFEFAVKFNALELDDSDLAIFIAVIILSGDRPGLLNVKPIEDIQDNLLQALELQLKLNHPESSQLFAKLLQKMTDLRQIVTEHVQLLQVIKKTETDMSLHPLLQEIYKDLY
Sequence of Vitamin D3 receptor (Homo sapiens) (P11473 whole entry, looked up): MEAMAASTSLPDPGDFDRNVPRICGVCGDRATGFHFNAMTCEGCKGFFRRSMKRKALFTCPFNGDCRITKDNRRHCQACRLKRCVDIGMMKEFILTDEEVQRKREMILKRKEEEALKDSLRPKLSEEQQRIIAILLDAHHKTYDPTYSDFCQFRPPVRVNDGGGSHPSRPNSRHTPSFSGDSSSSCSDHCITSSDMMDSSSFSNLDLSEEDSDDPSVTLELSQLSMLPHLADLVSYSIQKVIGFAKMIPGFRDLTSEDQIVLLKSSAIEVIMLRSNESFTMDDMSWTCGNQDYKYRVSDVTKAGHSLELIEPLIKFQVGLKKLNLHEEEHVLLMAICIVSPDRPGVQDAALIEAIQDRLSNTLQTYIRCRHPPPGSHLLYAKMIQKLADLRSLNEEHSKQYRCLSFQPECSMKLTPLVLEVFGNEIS
Sequence of Peroxisome proliferator-activated receptor delta (Homo sapiens) (Q03181 whole entry, looked up): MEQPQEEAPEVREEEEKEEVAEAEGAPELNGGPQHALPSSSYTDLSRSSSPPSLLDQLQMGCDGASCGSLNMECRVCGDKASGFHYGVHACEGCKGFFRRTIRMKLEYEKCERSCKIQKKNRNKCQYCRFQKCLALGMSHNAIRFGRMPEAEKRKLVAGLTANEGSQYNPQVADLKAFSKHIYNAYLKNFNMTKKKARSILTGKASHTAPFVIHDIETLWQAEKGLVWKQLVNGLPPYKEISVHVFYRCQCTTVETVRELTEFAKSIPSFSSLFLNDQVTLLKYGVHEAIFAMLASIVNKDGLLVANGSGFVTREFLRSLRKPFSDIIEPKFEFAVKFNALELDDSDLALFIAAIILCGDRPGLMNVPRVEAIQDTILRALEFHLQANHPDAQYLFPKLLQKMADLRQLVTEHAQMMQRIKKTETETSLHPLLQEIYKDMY
Sequence of Tumor necrosis factor (Homo sapiens) (P01375 whole entry, looked up): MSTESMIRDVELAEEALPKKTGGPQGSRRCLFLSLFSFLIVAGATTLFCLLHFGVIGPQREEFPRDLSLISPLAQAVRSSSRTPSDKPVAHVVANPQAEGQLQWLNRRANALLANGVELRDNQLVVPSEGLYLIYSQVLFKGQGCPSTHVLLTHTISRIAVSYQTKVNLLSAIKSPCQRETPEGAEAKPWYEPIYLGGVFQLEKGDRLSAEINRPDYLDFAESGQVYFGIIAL
Sequence of Estrogen receptor (Homo sapiens) (P03372 whole entry, looked up): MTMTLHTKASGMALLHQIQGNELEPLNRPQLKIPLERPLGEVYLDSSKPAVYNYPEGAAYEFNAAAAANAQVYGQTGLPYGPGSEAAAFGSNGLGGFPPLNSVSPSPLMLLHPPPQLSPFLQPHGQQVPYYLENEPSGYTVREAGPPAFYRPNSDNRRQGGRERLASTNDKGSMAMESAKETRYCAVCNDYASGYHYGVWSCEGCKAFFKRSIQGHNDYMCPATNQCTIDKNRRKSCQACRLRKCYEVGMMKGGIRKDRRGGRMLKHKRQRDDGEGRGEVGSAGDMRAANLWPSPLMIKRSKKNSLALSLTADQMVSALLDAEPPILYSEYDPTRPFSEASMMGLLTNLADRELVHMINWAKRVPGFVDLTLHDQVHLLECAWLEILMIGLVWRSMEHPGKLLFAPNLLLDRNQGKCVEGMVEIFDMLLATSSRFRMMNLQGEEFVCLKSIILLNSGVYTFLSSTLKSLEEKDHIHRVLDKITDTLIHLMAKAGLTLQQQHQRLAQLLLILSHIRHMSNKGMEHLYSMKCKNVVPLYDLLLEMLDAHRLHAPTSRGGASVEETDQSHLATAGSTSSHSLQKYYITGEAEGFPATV

In the case of `CN(C)c1ccc(C(=N)c2ccc(N(C)C)cc2)cc1`, the Potency result in assay [1], in assay [4] and in assay [5] was “inactive” each time. The call in [2] and in assay [3] was inactive. Also, the activation in assay [6] is 11.1%; in assay [7], 3.33%. In [8], the Potency was 5.31 µM (active).
For `C=C(C#N)C(=O)OCC`, the activity change, negative = cytotoxicity in assay [9] is -117% (active). For the same compound, the call in assay [2], in assay [12], in assay [13] and in assay [17] was inactive. Besides, the Potency result in assay [10], in assay [11], in assay [14], in assay [15], in [8] and in [16] was “inactive” in each case. The activation was 2.02% in assay [6] and -1.44% in assay [7].
As for `CCc1ccc(C(c2ccc(CC)cc2)C(Cl)Cl)cc1`, the Potency was more than 92 µM in [18] and 66.8 µM (active) in assay [14]. In assay [9], the activity change, negative = cytotoxicity was -11.4%. In addition, the Potency entry in assay [1], in [11], in assay [19], in assay [4], in assay [5] and in [15] was “inactive” each time. Further, the compound was classed as inactive in [2] and in assay [3]. In addition, in assay [6], the activation was -0.867%.
Take `O=[N+]([O-])c1cc(N(CCO)CCO)ccc1NCCO`: the Potency entry in assay [20], in [1], in assay [11], in assay [19], in assay [4] and in [5] was “inactive” in each case. The Potency result in [14], in assay [8] and in [16] was “inactive” throughout. The compound was called inactive in assay [2], in assay [3], in assay [12] and in [17]. Moreover, the activation in [6] was -5.39% and -4.71%; in assay [7], -0.608% and 1.27%.
With `Cc1c(C(=O)O)c(O)cc2c1C(=O)c1c(O)c([C@H]3O[C@H](CO)[C@@H](O)[C@H](O)[C@H]3O)c(O)c(O)c1C2=O`, the activity change, negative = cytotoxicity in assay [9] is -80.4% (active). Moreover, the Potency entry in assay [20], in [1], in assay [19], in assay [4], in [5] and in assay [14] was “inactive” in each case. Besides, the result in assay [2], in assay [3], in assay [12], in assay [13] and in assay [17] was inactive. In [6], the activation was 0.0222%. Further, the Potency in assay [8] is 26.6 µM (active).
On to `CCCCC(CC)COP(=O)(OCC(CC)CCCC)OCC(CC)CCCC` (stereo not given), for which the Potency result in [20], in assay [1], in assay [4], in assay [5], in assay [15] and in assay [8] was “inactive” each time. Besides, the Potency result in assay [16] is “inactive”. In addition, the compound was called inactive in assay [2], in assay [12], in [13] and in assay [17]. Further, the figures for the activation in assay [6] and in assay [7] were -6.02% and -0.649%, respectively.
